Test [1] in a line: NCI Yeast Anticancer Drug Screen. Data for the rad50 strain (AID 155).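 Also: 0% = growth of vehicle-only cultures of the same strain.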 Particulars: S. cerevisiae rad50 strain growth inhibition, hits give high values. The method, boiled down:
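Cells are treated with compound, grown, and their growth is then scored against vehicle-only cultures of the same repair-deficient yeast strain.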

Test [2] is described as follows: NCI Yeast Anticancer Drug Screen. Data for the mec2-1 strain (AID 157). The following applies: S. cerevisiae mec2-1 strain, hits give high values. The method, boiled down:
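Cells of the genetically defined mec2-1 yeast strain are incubated with test compound. Inhibition of growth is calculated against vehicle-treated controls.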

Test [3] can be described thus: NCI Yeast Anticancer Drug Screen. Data for the sgs1 mgt1 strain (AID 161).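 Also: 0% = growth of cultures given vehicle only.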 Particulars: S. cerevisiae sgs1 mgt1 strain, hits give high values. Summed up: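 Mutant yeast exposed to compound; growth scored against vehicle-only wells.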
A short description of test [4]: NCI Yeast Anticancer Drug Screen. Data for the cln2 rad14 strain (AID 165).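 Also: 0% = growth equal to vehicle treated cultures.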 Particulars: S. cerevisiae cln2 rad14 strain, hits give high values. Summed up:
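The screen exposed genetically defined yeast (cln2 rad14) to test compounds and scored growth inhibition relative to vehicle-treated controls.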

A short description of test [5]: NCI Yeast Anticancer Drug Screen. Data for the bub3 strain (AID 167). The following applies: S. cerevisiae bub3 mutant strain, hits give high values. Summed up:
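Part of a panel of yeast mutants defective in DNA damage repair or cell cycle regulation. Each strain is grown with compound, and inhibition is calculated relative to solvent-treated cultures.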

Test [6] in a line: NCI Yeast Anticancer Drug Screen. Data for the mlh1 rad18 strain (AID 175). Particulars: S. cerevisiae mlh1 rad18 strain growth inhibition, hits give high values. The method, boiled down: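 Compound-treated yeast growth, normalised to vehicle controls. Strain bears defined DNA repair mutations.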
Where [7] appears, read: at 5.0 µM (retest, dose inferred, filed as 0.5).
[8] abbreviates: at 50.0 µM (retest, dose inferred, filed as 5.0).

This is part of a sample that, as a whole, favours compounds with a hit. Of some 79,000 tested, about 15% had one in any assay. Unmarked numbers belong to inactive results. Activity calls are given as the source filed them. Rule as the data show it: active = growth inhibition above about 70%; inactive = the rest.

In the case of `Cc1cccc2c(CBr)cc(=O)[nH]c12`, the growth inhibition in test [1] (setting [7]) is 7%; in test [1] (setting [8]), 91% (active); in test [1] (at 50.0 µM), 86.8% (active); in test [2] (setting [7]) it was 15%; in test [2] (setting [8]) it was 98% (active); in test [2] (at 50.0 µM) it was 90.1% (active). Also, the growth inhibition in test [3] (setting [7]) was 13%; in test [3] (setting [8]) it was 92% (active); in test [3] (at 50.0 µM), 84.3% (active); in test [4] (setting [7]), 4%; in test [4] (setting [8]), 61%; in test [4] (at 50.0 µM), 91.5% (active). The growth inhibition in test [5] (setting [7]) was 12%; in test [5] (setting [8]), 96% (active); in test [5] (at 50.0 µM), 94.2% (active); in test [6] (setting [7]), 35%; in test [6] (setting [8]), 97% (active); in test [6] (at 50.0 µM), 95.7% (active).
On to `C#CC(CC(C)C)(CC(C)C)OC(=O)Nc1ccccc1`, for which the growth inhibition in test [1] (setting [7]) is 5%; in test [1] (setting [8]) it was 95% (active); in test [1] (at 50.0 µM), 97.9% (active); in test [2] (setting [7]), 1%; in test [2] (setting [8]), 97% (active); in test [2] (at 50.0 µM), 97.3% (active). Also, the growth inhibition in test [3] (setting [7]) was 4%; in test [3] (setting [8]), 98% (active); in test [3] (at 50.0 µM), 98.1% (active); in test [4] (setting [7]) it was 3%; in test [4] (setting [8]), 96% (active); in test [4] (at 50.0 µM), 97.7% (active). In addition, the growth inhibition is 3% in test [5] (setting [7]); 94% (active) in test [5] (setting [8]); 97.5% (active) in test [5] (at 50.0 µM); -6% in test [6] (setting [7]); 95% (active) in test [6] (setting [8]); 97.3% (active) in test [6] (at 50.0 µM).
`Cc1ccnc2sc3ccccc3c(=O)c12`: the growth inhibition in test [1] (setting [7]) was 15%; in test [1] (setting [8]) it was 96% (active); in test [1] (at 50.0 µM) it was 86.8% (active); in test [2] (setting [7]), 14%; in test [2] (setting [8]), 93% (active); in test [2] (at 50.0 µM), 82.5% (active). Also, the growth inhibition is 4% in test [3] (setting [7]); 92% (active) in test [3] (setting [8]); 80.6% (active) in test [3] (at 50.0 µM); 4% in test [4] (setting [7]); 76% (active) in test [4] (setting [8]); 68.5% in test [4] (at 50.0 µM). For the same compound, the growth inhibition in test [5] (setting [7]) is 6%; in test [5] (setting [8]), 92% (active); in test [5] (at 50.0 µM), 83.5% (active); in test [6] (setting [7]), 11%; in test [6] (setting [8]), 95% (active); in test [6] (at 50.0 µM), 83.9% (active).
Take `OC(Cc1ccc2ccccc2c1)CN1CCC(c2ccccc2)CC1` (stereo not drawn): the growth inhibition in test [1] (setting [7]) is 56%; in test [1] (setting [8]), 84% (active); in test [1] (at 50.0 µM), 89.3% (active); in test [2] (setting [7]) it was 37%; in test [2] (setting [8]), 80% (active); in test [2] (at 50.0 µM) it was 83.5% (active). For the same compound, the growth inhibition in test [3] (setting [7]) is 24%; in test [3] (setting [8]) it was 76% (active); in test [3] (at 50.0 µM) it was 91.2% (active); in test [4] (setting [7]), 70% (active); in test [4] (setting [8]), 88% (active); in test [4] (at 50.0 µM), 90.1% (active). The growth inhibition in test [5] (setting [7]) is 67%; in test [5] (setting [8]), 96% (active); in test [5] (at 50.0 µM), 91.6% (active); in test [6] (setting [7]), 81% (active); in test [6] (setting [8]) it was 94% (active); in test [6] (at 50.0 µM), 90.5% (active).
With `Nc1ccccc1N=Cc1ccccc1O`, the growth inhibition in test [1] (setting [7]) was -12%; in test [1] (setting [8]), 54%; in test [1] (at 50.0 µM), 66.2%; in test [2] (setting [7]), -4%; in test [2] (setting [8]), 76% (active); in test [2] (at 50.0 µM), 41.2%. Further, the growth inhibition was -8% in test [3] (setting [7]); 91% (active) in test [3] (setting [8]); 0.4% in test [3] (at 50.0 µM); -18% in test [4] (setting [7]); 55% in test [4] (setting [8]); 22.8% in test [4] (at 50.0 µM). Moreover, the growth inhibition was -12% in test [5] (setting [7]); 63% in test [5] (setting [8]); 5.85% in test [5] (at 50.0 µM); 3% in test [6] (setting [7]); 80% (active) in test [6] (setting [8]); 69.3% in test [6] (at 50.0 µM).
On to `COc1ccc(C)c2nc3ccccc3nc12`, for which the growth inhibition in test [1] (setting [7]) is -119%; in test [1] (setting [8]) it was 86% (active); in test [1] (at 50.0 µM) it was 97% (active); in test [2] (setting [7]), -42%; in test [2] (setting [8]), 24%; in test [2] (at 50.0 µM), 74.5% (active). For the same compound, the growth inhibition in test [3] (setting [7]) is -64%; in test [3] (setting [8]), 51%; in test [3] (at 50.0 µM) it was 38.7%; in test [4] (setting [7]), -49%; in test [4] (setting [8]) it was 37%; in test [4] (at 50.0 µM), 56.2%. In addition, the growth inhibition in test [5] (setting [7]) is -58%; in test [5] (setting [8]) it was 31%; in test [5] (at 50.0 µM), 91.9% (active); in test [6] (setting [7]), -110%; in test [6] (setting [8]), 67%; in test [6] (at 50.0 µM), 87.7% (active).
